In PubChem BioAssay (EPA / NIEHS):
Records with an inconclusive call do not appear. Calls of active or inactive are those of the source. How the source made its calls: active means hit-call score of the fitted dose curve at least 0.9, where 1 is the maximum; inconclusive means response in the unintended direction; inactive means score below 0.9.

Test: ATG_XTT_Cytotoxicity: Cytotoxicity Assessment in the Attagene TRANS-FACTORIAL HepG2 Assay (AID 2283584)
Procedure, shortened: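 24 h chemical exposure of reporter-transfected HepG2; XTT signal loss vs DMSO indicates cytotoxicity.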
For `COc1ccc(C(C)=O)cc1`, the outcome was “inactive”.
In the case of `CC(=O)CCc1ccc(O)cc1`, the outcome is reported as “inactive”.
With `CCCCCCCCCOS(=O)(=O)O` the outcome was “inactive”.
With `CCCCN(CCO)CCO` the outcome was “inactive”.
For `O=S1(=O)CC=CC1`, the outcome was “inactive”.
For `CC(C)(O)CCc1ccccc1`, the outcome was “inactive”.
With `C=CC(=O)OCCCCCC` the outcome was “inactive”.
In the case of `C=CC(C)CCCC(C)(C)O` (stereo unspecified), the outcome is reported as “inactive”.
In the case of `CCCCCCCCCCOC(=O)c1ccccc1C(=O)OCCCCCCCC`, the outcome is reported as “inactive”.
In the case of `CCCCN(CCCC)CCCCCCN(CCCC)CCCC`, the outcome is reported as “inactive”.
In the case of `CCOc1ccc(NC(C)=O)cc1`, the outcome is reported as “inactive”.
With `CCCCCCCCCCCCN1CCOCC1` the outcome was “inactive”.
In the case of `OCCCO`, the outcome is reported as “inactive”.
For `CC(=O)c1ccc2ccccc2c1`, the outcome was “inactive”.
With `CC(C)C(=O)c1ccccc1` the outcome was “inactive”.
With `CC/C=C\CCCCO` the outcome was “inactive”.
With `CC1(C)CC(=O)CC(C)(C)N1` the outcome was “inactive”.
For `CC1=CC[C@@H]2C[C@H]1C2(C)C`, the outcome was “inactive”.
For `CC(C)(O)C(=O)c1ccc(OCCO)cc1`, the outcome was “inactive”.
For `CC(=O)C1=C(C)[C@@H]2C[C@@]3(C1)[C@H](C)CC[C@H]3C2(C)C`, the outcome was “inactive”.
With `CCCO` the outcome was “inactive”.
For `C=C(C)C(=O)OCCC(C)OC(=O)C(=C)C` (stereo unspecified), the outcome was “inactive”.
For `C/C=C(\C)C(=O)OC/C=C(\C)CCC=C(C)C`, the outcome was “inactive”.
With `CCCO[Si](OCCC)(OCCC)OCCC` the outcome was “inactive”.
With `CC(=O)CC(C)(C)C1CCCCC1` the outcome was “inactive”.
In the case of `CCCc1ccc(N)cc1`, the outcome is reported as “inactive”.
